Measurements taken from PubChem BioAssay (NCI).
About 83,000 compounds went through this panel and 20% of them were active in at least one assay; those are over-represented in the sample as a whole.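 The test compound was applied at a single concentration to cells in 96-well plates for 48 hours, and percent growth was recorded.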 Unmarked numbers belong to inactive results. Active and inactive are the calls of the source. Rule for the calls: active = growth percent below 10; inactive = the rest.

Tests used:
Test in all cases: NCI-60 one-dose screen, 48 h (100 = growth as untreated, 0 = no growth, -100 = all killed)
Settings in all cases: 10 µM
DU-145 prostate = tested on: DU-145 prostate
K-562 leukemia = tested on: K-562 leukemia
MALME-3M melanoma = tested on: MALME-3M melanoma
MDA-MB-231 breast = tested on: MDA-MB-231 breast
RXF 393 renal = tested on: RXF 393 renal
SF-268 CNS = tested on: SF-268 CNS
SF-295 CNS = tested on: SF-295 CNS
SF-539 CNS = tested on: SF-539 CNS
UACC-257 melanoma = tested on: UACC-257 melanoma
M14 melanoma = tested on: M14 melanoma

Compound	growth (DU-145 prostate)	growth (K-562 leukemia)	growth (MALME-3M melanoma)	growth (MDA-MB-231 breast)	growth (RXF 393 renal)	growth (SF-268 CNS)	growth (SF-295 CNS)	growth (SF-539 CNS)	growth (UACC-257 melanoma)	growth (M14 melanoma)
O=C(NC(=S)N1CCN(c2ncnc3c2cnn3-c2ccccc2)CC1)c1ccc(Cl)cc1	81.1%	61.5%	56.1%	57.1%	43.1%	41.2%	34.2%	11.2%	83.8%	79.9%
COc1cc2oc(-c3cccc(C(=O)Nc4ccc(Cl)cc4)c3)cc(=O)c2c(OCCNC(=O)CNC(=O)OC(C)(C)C)c1OC	77.5%	46%	65%	30.1%	-17.7% (active)	81.8%	50.6%	67.3%	80.8%	60.2%
O=C(Nc1ccc(F)c(Cl)c1)c1cc(-c2ccc(F)cc2F)ccc1O	13.3%	6.16% (active)	-28.6% (active)	-24.5% (active)	-16.6% (active)	4.5% (active)	-82.1% (active)	-7.23% (active)	-13.5% (active)	20%
COc1ccsc1/C=N/NC(=O)c1[nH]c2ccc(Br)cc2c1-c1ccccc1	11.7%	1.22% (active)	22.3%	3.17% (active)	30.8%	17.2%	-7.83% (active)	-18.5% (active)	11.4%	5.95% (active)
COc1ccc([C@H]2C(C(=O)c3ccc(Cl)cc3)C3(N[C@@H]2c2ccccc2)C(=O)Nc2ccc(Cl)cc23)cc1 (stereo not given in full)	14.6%	3.72% (active)	-10.6% (active)	-68.3% (active)	-64.3% (active)	20.2%	-63.2% (active)	-46.1% (active)	9.2% (active)	11%
CC(=O)Nc1ccc(-n2cnc3cc(-c4ccc(NS(C)(=O)=O)cc4)ccc32)cc1	58.2%	24%	75.6%	49.4%	92.5%	47.3%	51%	65.3%	64.4%	61.9%
O=C(N/N=C/c1ccc(-c2cccc([N+](=O)[O-])c2)o1)c1[nH]c2ccc(Br)cc2c1-c1ccccc1	6.18% (active)	4.74% (active)	39%	6.8% (active)	26.4%	36%	-15.3% (active)	-49.8% (active)	41.9%	10.4%
CC(=O)Nc1ccc(-n2cnc3cc(-c4ccc(O)cc4)ccc32)cc1F	34%	6.14% (active)	65.6%	34.7%	-0.397% (active)	40.6%	2.75% (active)	-5.18% (active)	59.8%	35.5%
COc1ccccc1[C@H]1C(C(=O)c2ccc(Cl)cc2)C2(N[C@@H]1c1ccccc1)C(=O)Nc1ccc(Cl)cc12 (stereo not given in full)	10.5%	1.21% (active)	-24.8% (active)	4.86% (active)	-29.4% (active)	26.3%	2.46% (active)	-16.6% (active)	22.4%	28.4%
O=C(Nc1nc2ccc([N+](=O)[O-])cc2s1)Nc1cc(Cl)ccc1I	17.3%	-5.74% (active)	-41% (active)	-37% (active)	-44.8% (active)	1.99% (active)	-71% (active)	-74.3% (active)	-36.5% (active)	-52.7% (active)
COc1ccc(OC)c(/C=N/NC(=O)c2ccc3nc(-c4ccc(Cl)cc4)[nH]c3c2)c1	48%	47.1%	81.6%	10.3%	3.46% (active)	57%	48.1%	54.7%	114%	69.1%
Cc1ccc(NCC(=O)Nn2c(COc3ccccc3)nc3ccccc3c2=O)cc1	85.9%	88.2%	80.8%	62%	51.3%	49.8%	58%	51.4%	83.6%	93.3%
CC(C)(C)Nc1nc2cc(Cl)c(Cl)cc2nc1S(C)(=O)=O	57.2%	-5.97% (active)	-78.5% (active)	26.7%	6.24% (active)	73.7%	91.1%	47.3%	70.6%	5.68% (active)
O=c1oc2ccc(-c3ccc(F)cc3F)cc2c(=O)n1-c1ccc(F)cc1	14.5%	5.98% (active)	-21.2% (active)	-5.38% (active)	-10.4% (active)	2.76% (active)	-19.3% (active)	-3.51% (active)	15.5%	18.3%
Cc1cccc(NC(=O)CSc2nc3ccc(F)cc3c(=O)n2-c2ccc(Cl)cc2)c1C	69.6%	84.3%	65.5%	51.8%	18.8%	59.1%	57.5%	25.7%	87.7%	74%
O=c1oc2ccc(-c3ccc(F)cc3F)cc2c(=O)n1-c1ccc(Cl)c(C(F)(F)F)c1	14.2%	10.1%	-26.7% (active)	-19.8% (active)	-14.3% (active)	12%	-74% (active)	-7.49% (active)	-5.73% (active)	21.5%
Nc1cccnc1/C=N/NC(=S)NCCNC(=O)c1ccc(-n2nc(-c3ccccc3O)nc2-c2ccccc2O)cc1	27.9%	7.44% (active)	14.3%	19.8%	-10.6% (active)	32.8%	-6.19% (active)	-23.2% (active)	7.34% (active)	-39% (active)
Cc1ccc(F)cc1N/C=c1\s/c(=C(\C#N)C(=O)Nc2ccccc2)n(-c2ccccc2)c1=O	54.5%	83.4%	53%	2.68% (active)	6.54% (active)	69.5%	47.8%	27%	99%	82.4%
COc1ccc([C@H]2C(C(=O)c3ccc(Cl)cc3)C3(N[C@@H]2c2ccccc2)C(=O)Nc2ccc(Br)cc23)cc1 (stereo not given in full)	17%	5.88% (active)	-7.99% (active)	-58.3% (active)	-72.9% (active)	18.9%	-60.2% (active)	-21.5% (active)	17%	16.1%
CO[C@H]1CSS[C@@H]1Cn1nc(-c2ccc(Oc3ccccc3)cc2)c2c(N)ncnc21	38.3%	7.28% (active)	-38.2% (active)	9.69% (active)	18.6%	32.4%	35.4%	36.1%	-3.47% (active)	-93% (active)
O=C(c1ccc(Cl)cc1)C1[C@H](c2ccc(Br)cc2)[C@@H](c2ccccc2)NC12C(=O)Nc1ccc(Br)cc12 (stereo not given in full)	-43.2% (active)	-37.6% (active)	-95.5% (active)	-96.1% (active)	-94.8% (active)	-28.6% (active)	-97.2% (active)	-88.8% (active)	-71.3% (active)	3.03% (active)
COc1cc(/C=N/NC(=O)c2ccc3nc(-c4ccc(Cl)cc4)[nH]c3c2)cc(OC)c1OC	-28.7% (active)	-12.4% (active)	-92.8% (active)	-74.5% (active)	-84.3% (active)	-33.9% (active)	-73.7% (active)	-95.7% (active)	-47.7% (active)	-28% (active)
CO[C@@H]1CSS[C@H]1Cn1nc(-c2ccc(Oc3ccccc3)cc2)c2c(N)ncnc21	73.5%	8.2% (active)	63.4%	72.6%	35.5%	70%	43.1%	50%	40.8%	-64.2% (active)
Cc1ccc2nc3c(nc2c1)c1cc(I)ccc1n3CCN(C)C	13%	4.47% (active)	9.73% (active)	14.8%	29.8%	45.4%	17.3%	26.4%	41.9%	16.3%
